Results from PubChem BioAssay AID1159580 (chemical genetic matrix, 2015).
Screen size: about 5,500 compounds; about 2,000 (36%) were called active. Not shown: some 18% with an inconclusive outcome. Cut-off read from the data, not from the text of the source: active = normalized growth mostly below about 0.91 (no sharp cut-off); inconclusive = no clear call, values can overlap the other calls; inactive = mostly above about 0.92. This is one part of the list.

Assay: chemical genetic growth profiling, strain panel (AID 1159580);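 note: tested at 20 µM; growth read once vehicle control cultures reached saturation at 30 °C; 1 = growth at the plate median or of vehicle wells; lower values mean less growth of the strain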
Settings: S. cerevisiae deletion strains, growth OD

Measured: normalized growth

CO/N=C1/CC(C)(C)Cc2c(-c3ccn(C(=O)Nc4cccc(Cl)c4)n3)sc(SC)c21
inactive: locus YAR019C, strain CDC15, stronger effect = lower value 0.981 | locus YBL105C, strain PKC1, stronger effect = lower value 0.965 | locus YBR135W, strain CKS1, stronger effect = lower value 0.968 | locus YBR136W, strain MEC1, stronger effect = lower value 0.969 | locus YBR160W, strain CDC28, stronger effect = lower value 0.964 | locus YDL017W, strain CDC7, stronger effect = lower value 0.967 | locus YDL028C, strain MPS1, stronger effect = lower value 0.963 | locus YDL101C, strain DUN1, stronger effect = lower value 0.975 | locus YDL108W, strain KIN28, stronger effect = lower value 0.959 | locus YDL132W, strain cdc53, stronger effect = lower value 0.967 | locus YDL214C, strain PRR2, stronger effect = lower value 0.983 | locus YDR052C, strain DBF4, stronger effect = lower value 0.973 | locus YDR054C, strain cdc34, stronger effect = lower value 0.971 | locus YDR226W, strain ADK1, stronger effect = lower value 0.974 | locus YDR477W, strain SNF1, stronger effect = lower value 0.996 | locus YER123W, strain YCK3, stronger effect = lower value 0.993 | locus YER133W, strain GLC7, stronger effect = lower value 1 | locus YFL009W, strain cdc4, stronger effect = lower value 0.963 | locus YFL029C, strain CAK1, stronger effect = lower value 0.978 | locus YFR003C, strain YPI1, stronger effect = lower value 0.96 | locus YFR019W, strain FAB1, stronger effect = lower value 1 | locus YFR028C, strain CDC14, stronger effect = lower value 0.969 | locus YGR040W, strain KSS1, stronger effect = lower value 1 | locus YGR052W, strain FMP48, stronger effect = lower value 1.02 | locus YGR092W, strain DBF2, stronger effect = lower value 1 | locus YHR079C, strain IRE1, stronger effect = lower value 1.13 | locus YHR082C, strain KSP1, stronger effect = lower value 1.1 | locus YHR205W, strain SCH9, stronger effect = lower value 0.989 | locus YIL147C, strain SLN1, stronger effect = lower value 0.972 | locus YJL095W, strain BCK1, stronger effect = lower value 1.02 | locus YJL128C, strain PBS2, stronger effect = lower value 0.952 | locus YJL157C, strain FAR1, stronger effect = lower value 0.996 | locus YJR016C, strain ILV3, stronger effect = lower value 0.97 | locus YJR066W, strain TOR1 (second series), stronger effect = lower value 1.06 | locus YJR066W, strain TOR1, stronger effect = lower value 1.1 | locus YKL048C, strain ELM1, stronger effect = lower value 0.993 | locus YKL067W, strain YNK1, stronger effect = lower value 0.98 | locus YKL101W, strain HSL1, stronger effect = lower value 0.988 | locus YKL193C, strain SDS22, stronger effect = lower value 0.968 | locus YKL203C, strain TOR2, stronger effect = lower value 1.06 | locus YLR113W, strain HOG1, stronger effect = lower value 0.968 | locus YLR133W, strain CKI1, stronger effect = lower value 0.98 | locus YLR403W, strain SFP1, stronger effect = lower value 1.02 | locus YML070W, strain DAK1, stronger effect = lower value 0.984 | locus YMR001C, strain CDC5, stronger effect = lower value 0.977 | locus YMR205C, strain PFK2 (second series), stronger effect = lower value 0.978 | locus YMR277W, strain FCP1, stronger effect = lower value 0.97 | locus YNL006W, strain LST8, stronger effect = lower value 0.981 | locus YNL020C, strain ARK1, stronger effect = lower value 0.983 | locus YNL161W, strain CBK1, stronger effect = lower value 0.977 | locus YNL183C, strain NPR1, stronger effect = lower value 1.03 | locus YNL207W, strain RIO2, stronger effect = lower value 0.971 | locus YNL222W, strain SSU72, stronger effect = lower value 0.969 | locus YNL307C, strain MCK1 (second series), stronger effect = lower value 0.992 | locus YOL078W, strain AVO1, stronger effect = lower value 0.966 | locus YOL136C, strain PFK27, stronger effect = lower value 0.993 | locus YOR061W, strain CKA2, stronger effect = lower value 0.98 | locus YOR119C, strain RIO1, stronger effect = lower value 1.05 | locus YOR231W, strain MKK1, stronger effect = lower value 0.984 | locus YOR329C, strain SCD5, stronger effect = lower value 0.971 | locus YPL031C, strain PHO85, stronger effect = lower value 1.02 | locus YPL153C, strain RAD53, stronger effect = lower value 1.04 | locus YPL204W, strain HRR25, stronger effect = lower value 1.02 | locus YPL209C, strain IPL1, stronger effect = lower value 0.969 | locus YPL256C, strain CLN2, stronger effect = lower value 1.13 | locus YPR025C, strain CCL1, stronger effect = lower value 0.963 | locus YPR106W, strain ISR1, stronger effect = lower value 0.975 | locus YPR111W, strain DBF20, stronger effect = lower value 0.962 | strain NNK1, stronger effect = lower value 0.989 | strain TSCII, stronger effect = lower value 0.977
active: locus YHR030C, strain SLT2, stronger effect = lower value 1.16 [resistant]
